The text below walks through data of PubChem BioAssay AID1209 (Sanford-Burnham Center for Chemical Genomics, 2008).

What is called inhibition is the drop in the measured response relative to a control, in per cent.

The whole screen tested about 190,000 compounds, of which about 810 (0.43%) were called active. Rule as the data show it: active = inhibition above about 50%; inactive = the rest. The list comes from a sample in which actives are over-represented; it also holds similar structures and randomly drawn compounds.

Mannose-6-phosphate isomerase (Homo sapiens), sequence (P34949 whole entry, looked up): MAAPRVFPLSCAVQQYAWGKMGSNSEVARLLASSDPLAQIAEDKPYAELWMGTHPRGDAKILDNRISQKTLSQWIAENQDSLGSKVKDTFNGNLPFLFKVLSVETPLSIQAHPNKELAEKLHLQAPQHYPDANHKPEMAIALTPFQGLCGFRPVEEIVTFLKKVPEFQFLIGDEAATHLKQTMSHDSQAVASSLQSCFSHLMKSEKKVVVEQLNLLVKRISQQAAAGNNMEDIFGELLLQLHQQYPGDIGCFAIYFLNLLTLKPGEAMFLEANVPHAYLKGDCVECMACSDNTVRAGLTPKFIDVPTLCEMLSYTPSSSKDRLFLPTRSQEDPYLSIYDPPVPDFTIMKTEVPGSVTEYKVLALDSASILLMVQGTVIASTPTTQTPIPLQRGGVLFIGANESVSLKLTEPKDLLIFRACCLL

The assay concerns the target Mannose-6-phosphate isomerase (Homo sapiens) (UniProt P34949). The assay can be described thus: MPI enzyme activity inhibition – biochemical, fluorescence intensity, coupled assay, primary screen (AID 1209).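 Also: plate controls were DMSO vehicle for no effect and wells lacking substrate for full effect.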 As to conditions: purified PMI enzyme, at 20 µM, stronger effect = higher value.
For `CC(/C=N/NC(=O)CSc1nc(C)cc(C)n1)=C\c1ccccc1`, the inhibition is 16.1% (inactive).

Regarding `CC(=O)c1ccc2c3c(cccc13)C(=O)N(c1c(C)nn(C)c1C)C2=O`, the inhibition was 74.2% (active).

For the compound `COc1ccc(NC(=S)N(Cc2cccc(Br)c2)CC2CCC(C(=O)O)CC2)cc1` (stereo unspecified), the inhibition was -6.9% (inactive).

`COc1ccc(C(=O)CCN2CCN(c3ccccc3F)CC2)cc1`: the inhibition was 16.8% (inactive).

Turning to `Cc1sc(NC(=O)Nc2ccccc2)c(C(N)=O)c1C`, the inhibition was 53.1% (active).

As for `O=C(O)CCCN=Cc1c(O)c2ccccc2oc1=O`, the inhibition is 3.2% (inactive).

Turning to `Cc1ccc(C(=O)NC(=S)Nn2cnnc2)cc1`, the inhibition was 12.4% (inactive).

As to `CN1CSC2=C(C#N)C(c3cccc(OCc4ccccc4)c3)CC(=O)N2C1` (stereo unspecified), the inhibition is 29.7% (inactive).

As to `O=C(COC(=O)c1ccc(S(=O)(=O)N2CCCC2)cc1)Nc1cccnc1Cl`, the inhibition was -7.2% (inactive).

As to `COc1ccc2nc(/N=C\N(C)C)sc2c1`, the inhibition was 7% (inactive).

As for `N#CC1=C2SCN(Cc3ccccc3)CN2C(=O)CC1c1ccccc1F` (stereo unspecified), the inhibition is 25.6% (inactive).

Turning to `NC(=O)CNc1n[nH]c(=S)[nH]c1=O`, the inhibition was -27.7% (inactive).

`COc1ccc2c(c1)-c1nc(N)sc1CC2`: the inhibition was 73.3% (active).

Consider `CC(C)c1nnc(NC(=O)CSc2ncn[nH]2)s1`, for which the inhibition was 10.7% (inactive).

For `O=S(=O)(Nc1ccc(Cl)cc1)c1ccc(N2CCOCC2)c(NC(=S)NC2CC2)c1`, the inhibition is 61.3% (active).

Take `O=C(NCc1ccco1)c1cnn2c1NC(c1ccccc1)CC2C(F)(F)F` (stereo unspecified): the inhibition was -6.3% (inactive).

As for `Cc1cc(N/N=C/c2ccccc2)nc(NCc2ccccc2)n1`, the inhibition was 21.5% (inactive).

Consider `CN=C1C([N+](=O)[O-])=CC=C2C1=NC1(CCCCC1)N2O`, for which the inhibition is 70.6% (active).

With `Nc1nnc(-c2ccncc2)s1`, the inhibition was 13.4% (inactive).

With `CCOC(=O)c1c(NC(=O)CSc2nnnn2-c2ccc(OC)cc2)sc(C)c1C`, the inhibition was 60% (active).

For the compound `CCC1C(=O)N(C)CCc2ccccc21` (stereo unspecified), the inhibition is -5.7% (inactive).

On to `CC(C)n1nc(C(=O)Nc2nnc(SCc3c(Cl)cccc3Cl)s2)c2ccccc2c1=O`, for which the inhibition is 7.2% (inactive).

Consider `NC(=O)c1sc2nc3c(cc2c1N)CCC3`, for which the inhibition is -8% (inactive).

With `COc1ccc(N(C(=O)CCl)C(C(=O)NCCc2ccccc2)c2cccs2)cc1Cl` (stereo unspecified), the inhibition is -8.6% (inactive).

Regarding `CN(C)C(=O)CCSc1nnc(-c2ccncc2)o1`, the inhibition was -4.7% (inactive).

Take `O=[N+]([O-])c1cccnc1NCc1cccs1`: the inhibition is -2.4% (inactive).

As to `Nc1cc(C(=O)OCC(=O)NCc2ccco2)ccc1Cl`, the inhibition was -6.8% (inactive).

Turning to `CCCN1CNC(=S)N(c2ccccc2OCC)C1`, the inhibition was -9.9% (inactive).

`O=C(O)c1cc(S(=O)(=O)N2CCOCC2)ccc1N1CCOCC1`: the inhibition was -1% (inactive).

As for `COc1ccccc1-n1c(SCC(=O)NC2CCS(=O)(=O)C2)nc2cc([N+](=O)[O-])ccc21` (stereo unspecified), the inhibition was 5.5% (inactive).

With `CCNc1nc(N2CCOCC2)nc(N(c2ccccc2)c2ccccc2)n1`, the inhibition was 13% (inactive).

For `O=C(c1ccco1)N1CCN(c2nc(-c3ccc(F)cc3)cs2)CC1`, the inhibition is 5.4% (inactive).

In the case of `Cc1cc(C)c(S(=O)(=O)/N=C2/C=C(Sc3ncn[nH]3)C(=O)c3ccccc32)cc1C`, the inhibition was 98.1% (active).

Turning to `CC[n+]1c(/C=C/Nc2ccccc2)oc2ccccc21`, the inhibition was 1.7% (inactive).

For `CCOC(=O)c1c(-c2ccc(C)cc2)cn2ccccc12`, the inhibition is -10.2% (inactive).

Consider `CCn1c(N)c(C(=O)N2CCOCC2)sc1=S`, for which the inhibition is 8.6% (inactive).

Consider `CN(C)/C=C(\C(=O)c1ccc(F)cc1F)c1nnnn1-c1ccccc1`, for which the inhibition was -3.7% (inactive).

Regarding `CSc1nc2sc(-c3ccccc3)cc2c(=O)n1N`, the inhibition was -6.6% (inactive).

For the compound `O=C(CCN1CCOCC1)c1ccc(Cl)cc1`, the inhibition was 25.9% (inactive).

`O=C(CSc1nc2[nH]ncc2c(=O)n1-c1ccccc1)NCc1cccs1`: the inhibition is -10.6% (inactive).

For `O=C(NNC(=O)C1C2CCC(C2)C1C(=O)O)c1cccc(Cl)c1` (stereo unspecified), the inhibition is -7.9% (inactive).

Take `O=C(O)c1ccc(-c2nc(-c3ccc(Cl)c(Cl)c3)cs2)cc1`: the inhibition was -3.3% (inactive).

Consider `Fc1ccccc1Cn1c2[n+](c3ccc(C(F)(F)F)cc31)CCCCC2`, for which the inhibition is 10.3% (inactive).

On to `CCSc1nnc2nc(C)cc(C)n12`, for which the inhibition is 7.6% (inactive).

Take `O=C(c1ccc(OCC2CCCO2)cc1)N1CCc2ccccc2C1` (stereo unspecified): the inhibition was 2.4% (inactive).

Consider `COc1ccc(N2C(=O)CSCC2=O)cc1OC`, for which the inhibition was 1.2% (inactive).

Regarding `COc1cc(/C=C(\C#N)c2nc3ccc(C)cc3[nH]2)cc([N+](=O)[O-])c1O`, the inhibition was 46.2% (inactive).

Turning to `CN=c1scc(-c2ccccc2F)n1/N=C/c1ccc(O)c(O)c1O`, the inhibition is 70.6% (active).

Consider `CCN(CC)C(=S)SSC(=S)N(CC)CC`, for which the inhibition is -2.4% (inactive).

For the compound `CS(=O)(=O)N(CC(=O)NC1CC1)c1cccc(F)c1`, the inhibition is 6.9% (inactive).

Turning to `COc1ccnc(Oc2ccc(Cl)cc2)c1C#N`, the inhibition was -5.9% (inactive).

For the compound `O=c1[nH]c(CSc2nnc(COc3ccccc3)n2-c2ccccc2)nc2ccccc12`, the inhibition was -3.6% (inactive).

On to `C/C(=N\O)C(=O)NCCN1CCCCC1`, for which the inhibition was 1.5% (inactive).

As for `COc1cccc(CNC(=O)CCC2CCCN(C3CCOCC3)C2)c1` (stereo unspecified), the inhibition is 5.9% (inactive).

Turning to `NC(=O)CSc1nnc(C2CC2)n1-c1ccccc1`, the inhibition is -7.8% (inactive).

`Clc1ccc(CSc2ncn[nH]2)cc1`: the inhibition was 7.1% (inactive).

Regarding `Cc1c(Cl)cccc1NC(=S)NN`, the inhibition was 5.2% (inactive).

For `O=C(CCc1nnc(C2CCCCC2)o1)NCc1ccc(F)c(F)c1`, the inhibition is -5.7% (inactive).

On to `COCc1[nH]nc2c1C(c1cc(OC)c(O)c(OC)c1)C(C#N)=C(N)O2` (stereo unspecified), for which the inhibition was 53.8% (active).

Regarding `COc1ccc(OC)c(-n2c(=S)[nH]c3c(sc(=S)n3-c3ccccc3)c2=O)c1`, the inhibition was 9.9% (inactive).

Take `COC(=O)c1cccc(NC(N)=S)c1`: the inhibition was -7.9% (inactive).

On to `CCN(CC)c1ccc(NC(=O)c2cccc(C)c2)cc1S(=O)(=O)Nc1ccccc1OC`, for which the inhibition is 53.3% (active).

`O=C(N/N=C/c1ccccc1C(=O)O)C(=O)N1CCCCC1`: the inhibition is 2.7% (inactive).

For `COc1ccc(-c2nc(-c3ccccc3)c(-c3cc([N+](=O)[O-])ccc3C)[nH]2)cc1O`, the inhibition was 22.5% (inactive).

For the compound `Nc1ccc2nn(-c3ccccc3)nc2c1`, the inhibition is 35.7% (inactive).

Regarding `Cc1c(Cc2ccc3c(c2)OCO3)sc(NC(=O)c2ccccc2)c1C(N)=O`, the inhibition was -2.5% (inactive).

In the case of `COC(=O)c1ccccc1NC(=O)c1ccc(-c2ccccc2F)o1`, the inhibition is -1.4% (inactive).

As to `CCOC(=O)N/C(N)=N/c1nc2ccccc2s1`, the inhibition is 3.7% (inactive).

Take `COC(=O)[C@@]1(Cc2ccc(F)cc2)[C@H]2c3cc(C(=O)N4CCCC4)n(CCc4ccc(O)c(O)c4)c3C[C@H]2CN1C(=O)c1ccccc1`: the inhibition is 50.8% (active).

For `C=CCn1c(SCc2c(F)cccc2Cl)nnc1-c1ccco1`, the inhibition is -6.5% (inactive).

Turning to `Cc1cc(C)c(S(=O)(=O)Nc2ccc(O)c(Sc3ncn[nH]3)c2)c(C)c1`, the inhibition was 6.8% (inactive).

On to `COCCNC(=O)/C(C#N)=C\c1ccc(CNS(=O)(=O)c2ccc(C)cc2)o1`, for which the inhibition was 6.2% (inactive).

Take `O=C(COC(=O)c1ccc(Br)cc1)NCc1ccc(F)cc1`: the inhibition was -1.2% (inactive).

With `Cc1ccc(P(=O)(CO)c2ccc(C)cc2)cc1`, the inhibition was -12% (inactive).

As for `CC1CCCC2(C1)NC(=S)N(c1ccccc1)N2` (stereo unspecified), the inhibition was -48.4% (inactive).

As to `CCc1ccc(C(=O)COC(=O)CCc2nc3ccccc3c(=O)[nH]2)cc1`, the inhibition was -28.6% (inactive).

In the case of `CCn1c(SCC(=O)NC2CCS(=O)(=O)C2)nnc1-c1ccccc1` (stereo unspecified), the inhibition was -4.5% (inactive).

In the case of `O=C(COC(=O)c1cccnc1Cl)Nc1ccccc1OC(F)F`, the inhibition was -0.4% (inactive).

As to `Cc1sc(NC(=S)Nc2ccc(F)cc2)c(C(N)=O)c1C`, the inhibition is 51.8% (active).

Consider `CCOC(=O)C1CC(c2ccccc2)=NNC1=O` (stereo unspecified), for which the inhibition was -6.5% (inactive).

On to `COc1ccc(N2CCC(CNC(=O)Nc3cccc(OC)c3)C2)cc1` (stereo unspecified), for which the inhibition is 70% (active).

`CCN(C(=O)CSc1nnc(Cn2nnc3ccccc32)o1)c1nc(C)cs1`: the inhibition is 9.1% (inactive).

For `CCOc1ccc(/C=C2\SC(=S)NC2=O)cc1OC`, the inhibition was -12% (inactive).

As to `CCCNC(=S)Nc1ccc2nc(-c3ccccn3)c(-c3ccccn3)nc2c1`, the inhibition was 26.5% (inactive).

For `CCOC(=O)c1ccc(N=C2NC(=O)CS2)cc1`, the inhibition was 10.2% (inactive).

Regarding `Cc1cc(Cl)ccc1N=c1ssnc1Cl`, the inhibition was 52.8% (active).

As to `CN1CCc2nc3sc(C(=O)NCc4ccccc4)c(N)c3cc2C1`, the inhibition was -30.8% (inactive).

Turning to `Cc1ccc(C2=[N+]([O-])C3(CCCCC/C3=N\NC(N)=O)N(O)C2(C)C)o1` (stereo unspecified), the inhibition is -4.7% (inactive).

On to `COCCNC(=O)C(c1cccs1)N(C(=O)Cn1nnc2ccccc21)c1cccc(C)c1` (stereo unspecified), for which the inhibition was 5.9% (inactive).

For `CCc1cccc(CC)c1-n1c(SCC(=O)c2c(N)n(C)c(=O)n(C)c2=O)nnc1-c1cccnc1`, the inhibition is 17.2% (inactive).

On to `CN1CCN(Cc2cc(Cl)c3cccnc3c2OC(=O)c2cccs2)CC1`, for which the inhibition was 15.8% (inactive).

Turning to `CCOCc1[nH]c(=S)[nH]c(=O)c1Cc1ccc(OCC(C)C)cc1`, the inhibition is -4% (inactive).

`COc1ccc(-n2nc([N+](=O)[O-])c(=NCCc3ccccc3)n2O)cc1`: the inhibition was 10% (inactive).

With `COc1ccc(CC(=O)OCC(=O)NC(=O)NC(C)C)cc1`, the inhibition was 9% (inactive).

`Nn1cnnc1N/N=C/c1ccc(Cl)c([N+](=O)[O-])c1`: the inhibition is 13.3% (inactive).

As to `Cc1cc(C(C)(C)C)c(O)c(C(C)(C)C)c1`, the inhibition is 0% (inactive).

On to `Cc1ccc2cc(CN(CC3CCCO3)C(=S)NCc3ccco3)c(=O)[nH]c2c1` (stereo unspecified), for which the inhibition is 54.6% (active).

With `Cc1ccc(C(=O)Nc2ccccc2OC(F)F)cc1`, the inhibition was -0.1% (inactive).

Regarding `O=C(COc1cccnc1[N+](=O)[O-])N1CCN(C(=O)c2ccco2)CC1`, the inhibition is 57.6% (active).

In the case of `Cc1ccc(NC(=S)N(CCCN2CCC(C)CC2)Cc2ccco2)cc1`, the inhibition is 81.3% (active).

As to `CN1CCc2nc(SCC(=O)Nc3cccc(F)c3)c(C#N)c(-c3cccs3)c2C1`, the inhibition is 35% (inactive).
